Only some compounds are listed: those with a hit (about 8% of all), similar ones and a draw of the others.
KB-3-1 cytotox: kills parental KB-3-1 adenocarcinoma cells. KB-3-1 viability, CellTiter-Glo ATP luminescence, 72 h. Potency, µM (series often up to 46.1 µM), hits mostly cytotoxic. 400,000 compounds, 1.4% hits. AID 1347075; further: on the % scale 0 is the no-effect control and ±100 the full control effect; nearly all actives have a fitted effect of over 60% in size
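KB-3-1 parental drug-naive adenocarcinoma cells in DMEM/10% FBS, incubated 72 h at 37 C with pin-transferred compounds across a concentration series. Viability by CellTiter-Glo luminescence; concentration-response curves fitted after normalization.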
SW480 rereplic: inducers of DNA re-replication in SW480 colon cancer cells; SW480 DNA re-replication, Hoechst DNA content imaging, 48 h; Potency, µM (series often up to 46.1 µM), without a hit: at the highest dose re-replication activation, hits mostly activators; 340,000 compounds, 1.8% hits; AID 624297; further: % of control where 0% means no effect; nearly all actives have a fitted effect of over 55% in size
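First, 250 cells per well were seeded. Next, compound or vehicle (23 nL) was pinned in, plates sat 48 hr at 37 C. Finally Hoechst was added for 40 min before fluorescence scanning.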
KB-V1 MDR tox: kills drug-selected multidrug resistant KB-V1 cells. KB-V1 MDR cells viability, CellTiter-Glo, 72 h. Potency, µM (highest dose often 46.1 µM), most hits filed as cytotoxic. 400,000 compounds, 3.4% hits; further: on the % scale 0 is the no-effect control and ±100 the full control effect; nearly all actives have a fitted effect of over 60% in size
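Compound-treated KB-V1 multidrug-resistant cells, 72 h, 37 degrees C; viability by CellTiter-Glo. Fitted qHTS curves give the values.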
HT1080-NT tox: kills 2HG-producing HT-1080-NT fibrosarcoma cells. HT-1080-NT fibrosarcoma viability, CellTiter-Glo ATP luminescence, 48 h. Potency, µM (highest dose often 46.1 µM), for inactives: top-dose activity, negative = less viability, most hits filed as cytotoxic. 360,000 compounds, 1.6% hits. AID 686970;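 further: NT is the 2HG producing partner of a matched IDH1 knockdown line; 0% = DMSO-treated cells and -100% = media-only wells without cells; nearly all actives have a fitted effect of over 55% in size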
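Viability by CellTiter-Glo luminescence after 48 h compound exposure at 37C of HT-1080-NT cells (750/well, RPMI, 5% FBS). % activity scaled between DMSO wells and medium-only wells, then curve-fitted and categorized by curve class.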
HT1080 IDH1KD tx: toxicity to HT-1080 IDH1 knockdown cells (counter line); HT-1080 IDH1 knockdown viability, ATP luminescence, 48 h; Potency, µM (doses to about 46.1 µM), for inactives: at the highest dose activity, negative = toxicity, hits mostly cytotoxic; 360,000 compounds, 2% hits; AID 686971;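 further: 0% = DMSO wells and -100% = cell-free medium wells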
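Assay cells: HT-1080 with IDH1 knockdown, 750 per well, RPMI/5% FBS. Exposure: 48 h at 37 °C following 2 h pre-incubation. Read: CellTiter-Glo luminescence; fitted concentration-response, curve class assigned.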
MCF10A rereplic: DNA re-replication induction in MCF 10a cells | AID 624296 | Potency, µM (doses to about 46.1 µM), for inactives: top-dose activity, positive = re-replication, usual class: activators | 350,000 compounds, 2.9% hits | MCF 10A DNA re-replication, Hoechst nuclear intensity, 48 h; further: % of control where 0% means no effect; nearly all actives have a fitted effect of over 50% in size
Active calls of the source: *; i = inactive; ? = inconclusive; . = no result shown. The call rests on the fitted dose curve; in most records, active means well fitted curve in the direction sought with a large enough effect; inconclusive means small, poorly fitted or top-dose-only effect, or another doubt; inactive means no such curve, though single readings can be large; an effect the other way counts as inactive or inconclusive. Potency means the concentration at half of the fitted maximal effect.

SMILES | KB-3-1 cytotox | SW480 rereplic | KB-V1 MDR tox | HT1080-NT tox | HT1080 IDH1KD tx | MCF10A rereplic
CC1(C(=O)Nc2ccc3c(c2)OCO3)Cc2c(-c3ccccc3)ccnc2O1 (stereo not given) | ? | . | ? | -25.3% | ? | .
CC(C)c1ccc(NC(=O)CSc2ncnc3c2sc2ccccc23)cc1 | i | . | i | . | . | .
CC1Sc2n(c3ccccc3[n+]2C)N=C1c1ccccc1 (stereo not given) | 7.31µM* | -2.3% | i | -23.0% | 7.31µM* | 9.6%
O=C1[C@H]2[C@@H](c3ccc(C(F)(F)F)cc3)N[C@]3(CCCN(Cc4ccc(F)cc4)C3=O)[C@H]2C(=O)N1Cc1ccccc1 | i | . | ? | -4.4% | -5.4% | .
Cn1c(-c2ccc3c(c2)OCO3)cc(=O)c2ccccc21 | i | -1.9% | i | -5.4% | -0.3% | -4.4%
COc1cccc(C2=CC(c3ccccc3)n3nnnc3N2)c1 (stereo not given) | ? | 1.7% | 6.51µM* | 7.94µM* | ? | 2.5%
O=C(COc1ccccc1CNCc1ccccc1)Nc1ccccc1 | i | 2.0% | i | ? | 11.2µM* | -13.2%
Nc1ccc(C23CC4CC(CC(CO)(C4)C2)C3)cc1 | i | -22.3% | i | 1.1% | 3.6% | 3.3%
COC(=O)CNC(c1ccccc1)c1cc(Br)ccc1NC(=O)c1ccccc1 (stereo not given) | i | . | i | . | . | .
O=C1c2cccc3c(N4CCCCC4)ccc(c23)C(=O)N1c1ccc(O)cc1 | i | 11.6µM* | i | 1.4% | -15.9% | 5.8µM*
CCCCCCCC(=O)C(C)C(=O)N(C)[C@H](Cc1ccc(OC)cc1)C(=O)N(C)[C@H](C(N)=O)C(C)C (stereo not given in full) | i | ? | i | 0.6% | -1.1% | -32.7%
CN1CCC=C(C(=O)N2c3ccccc3Sc3ccc(Cl)cc32)C1 | ? | -6.1% | i | ? | 16.4µM* | 12.8%
O=C(c1cccc(S(=O)(=O)NCc2ccccc2)c1)N1CCN(c2ccc(F)cc2)CC1 | . | 17.1% | . | -0.2% | -0.3% | 3.2%
Cc1cc(Nc2cccc(Cl)c2)nc(-c2ccccc2O)n1 | i | 29.1µM* | i | -29.7% | ? | ?
CCN(CC)S(=O)(=O)c1ccc2oc(SCC(=O)Nc3cc(C)on3)nc2c1 | ? | ? | 3.66µM* | -2.6% | ? | 17.1%
O=C(Nc1cccc(S(=O)(=O)N2CCCCC2)c1)c1ccc(OCC2CCCO2)cc1 (stereo not given) | i | 6.3% | 8.2µM* | -11.5% | -11.2% | 7.4%
COc1ccc(CNCCC(c2ccc(F)cc2)c2ccc(OC)cc2)cc1 (stereo not given) | 23.1µM* | ? | ? | 20.6µM* | 20.6µM* | ?
CC1CCCCN1C(=O)COC(=O)c1cc([N+](=O)[O-])ccc1N (stereo not given) | i | 3.5% | 16.4µM* | 7.1% | -1.9% | 6.3%
CC(=O)N(C)c1cc([N+](=O)[O-])ccc1OCc1ccccc1 | i | -1.7% | 20.6µM* | 0.0% | -3.9% | 19.5%
CC(=O)N1N=C(c2ccccc2)CC1c1cn(Cc2ccccc2)c2ccccc12 (stereo not given) | ? | ? | 14.6µM* | ? | ? | 20.6µM*
COc1cccc(NC(=O)CN(C)C(=O)Cn2cnc3ccccc3c2=O)c1 | i | -7.4% | i | -12.5% | -21.9% | 6.5%
COc1ccc2c(Sc3ccccc3)c(C(=O)NCc3ccc(OC(C)C)cc3)[nH]c2c1 | i | . | i | . | . | .
COc1cc(/C=N/NC(=O)c2cncc(Br)c2)cc([N+](=O)[O-])c1O | ? | 4.11µM* | ? | 16.4µM* | -4.0% | 0.9%
Cc1[nH]c2ccc(F)cc2c(=O)c1SC(F)(F)C(F)C(F)(F)F (stereo not given) | i | 14.2% | i | -28.5% | ? | -3.1%
Cn1c(NCCN2CCCC2)nc2cc(-c3ccccc3)sc2c1=O | i | . | i | ? | 13µM* | .
CCc1ccccc1NC(=O)Nc1cc(F)ccc1F | i | 29.1µM* | i | 4.6% | 3.9% | -0.6%

High-throughput results: PubChem BioAssay, National Center for Advancing Translational Sciences (NCATS)
